From PubChem BioAssay (EPA / NIEHS)
Several values for one entry are separate records, joined by “and”; a condition that tells them apart may be missing. Identical values can stand only once. More than one record can exist for a structure, and the calls need not agree. Activity calls are given as the source filed them. Rule for the calls: active = hit-call score of the fitted dose curve at least 0.9, where 1 is the maximum; inactive = score below 0.9.

Key:
[1] = ATG_CRE_CIS: Attagene CIS-FACTORIAL HepG2 Assay for human cAMP Responsive Element (CRE) binding protein 3 (AID 2282926); details: HepG2 CRE cis-reporter, Attagene multiplexed mRNA; actives raise or lower the signal
Method in brief: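 Transfected HepG2 were treated for 24 hours, then RNA was extracted and reporter cDNA amplified with sequence-specific primers. Labelled fragments were separated by capillary electrophoresis, and the CRE signal was fitted bidirectionally with DMSO as baseline.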

[2] = target: CCAAT/enhancer-binding protein beta (Homo sapiens) (UniProt P17676); experiment: ATG_C_EBP_CIS: Attagene CIS-FACTORIAL HepG2 Assay for human CCAAT/Enhancer Binding Protein (C/EBP) beta (AID 2282927); details: HepG2 Attagene cis-factorial transcription factor reporter; actives raise or lower the signal
Method in brief: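 HepG2 transiently transfected with multiplexed reporter units under cis-regulatory promoters reporting endogenous C/EBPb activity. After 24 h exposure, reporter mRNA assayed by RT-PCR, fluorescent labelling, HpaI digestion and capillary electrophoresis; bidirectional fitting versus DMSO.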

[3] = ATG_CMV_CIS: Attagene CIS-FACTORIAL HepG2 Assay for human CMV (Internal Marker) (AID 2282928); details: HepG2 CMV promoter reporter, transcription factor profiling; actives raise or lower the signal;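 note: endpoint acts as a background internal control marker rather than a target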
Method in brief: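 After transient transfection of HepG2 with reporter transcription units driven by cis-regulatory promoters, cells receive test chemical for 24 h. Labeled reporter amplicons, digested with HpaI, are sized and quantified by capillary electrophoresis against DMSO.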

[4] = ATG_DR4_LXR_CIS: Attagene CIS-FACTORIAL HepG2 Assay for human Liver X Receptor (LXR), DR4 submotif (AID 2282929); details: HepG2 Attagene DR4 cis-reporter, mRNA transcription; actives raise or lower the signal
Method in brief: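 Transiently transfected HepG2 liver cells; cis-regulated reporters; 24 h dosing. RT-PCR plus CE read-out of reporter mRNA. DMSO baseline, bidirectional curve fitting.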

[5] = target: Aryl hydrocarbon receptor (Homo sapiens) (UniProt P35869); experiment: ATG_Ahr_CIS: Attagene CIS-FACTORIAL HepG2 Assay for human Aryl Hydrocarbon Receptor (Ahr) (AID 2282930); details: HepG2 AhR cis-factorial reporter transcription; actives raise or lower the signal
Method in brief: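 HepG2 cells transiently transfected with cis-element-driven multiplexed reporter units; endogenous AhR activity read as reporter mRNA 24 h after dosing, via RT-PCR, 6-FAM labelling, HpaI digestion and capillary electrophoresis. Bidirectional fit relative to DMSO.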

[6] = ATG_AP_1_CIS: Attagene CIS-FACTORIAL HepG2 Assay for human Activator Protein 1 (AP-1) (AID 2282931); details: HepG2 Attagene cis-factorial AP-1 reporter mRNA; actives raise or lower the signal
Method in brief: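 We transfected HepG2 cells transiently with a set of cis-regulated reporter transcription units, dosed them for 24 h, and quantified reporter mRNA via RT-PCR and capillary electrophoresis, scoring gain or loss of signal relative to DMSO.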

[7] = ATG_AP_2_CIS: Attagene CIS-FACTORIAL HepG2 Assay for human Activator Protein 2 (AP-2) (AID 2282932); details: HepG2 AP-2 cis-reporter, Attagene transcription factor profiling; actives raise or lower the signal
Method in brief: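 Multiplexed mRNA reporter assay in HepG2: cis-regulated units report endogenous factor activity after 24 h treatment. Fluorescence from capillary electrophoresis of RT-PCR products gives the signal, with DMSO as baseline.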

[8] = ATG_BRE_CIS: Attagene CIS-FACTORIAL HepG2 Assay for human Bone Morphogenetic Protein (BMP) Response Element (BRE) (AID 2282933); details: HepG2 BMP response element reporter, Attagene transcription factor profiling; actives raise or lower the signal
Method in brief: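 Read-out: reporter mRNA induction quantified by RT-PCR and capillary electrophoresis after 24 h chemical exposure of transfected HepG2 cells. Endogenous factor activity on the BMP response element; gain or loss fitted against DMSO baseline.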

[9] = target: Retinoic acid receptor alpha (Homo sapiens) (UniProt P10276); experiment: ATG_DR5_RAR_CIS: Attagene CIS-FACTORIAL HepG2 Assay for human Retinoic Acid Receptor Alpha (RARE), DR5 submotif (AID 2282934); details: HepG2 Attagene cis-factorial RARE DR5 reporter, mRNA; actives raise or lower the signal;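 for AC50: reporter responds to endogenous RAR alpha beta and gamma in HepG2 not RARA alone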
Method in brief: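 HepG2 cells transiently transfected with multiplexed reporter units; DR5 cis-element drives reporter through endogenous transcription factors. After 24 h dosing, reporter mRNA quantified by RT-PCR, fluorescent labeling, HpaI digestion and capillary electrophoresis; bidirectional fitting versus DMSO.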

[10] = target: Transcription factor E2F1 (Homo sapiens) (UniProt Q01094); experiment: ATG_E2F_CIS: Attagene CIS-FACTORIAL HepG2 Assay for human E2F Transcription Factor 1 (AID 2282935); details: HepG2 Attagene cis-reporter, E2F reporter RNA transcripts; actives raise or lower the signal
Method in brief: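 Measures reporter transcript levels via RT-PCR with capillary electrophoresis detection in HepG2 cells harboring cis-regulated reporter units; 24 h post-dose; bidirectional curve fitting with DMSO as baseline.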

[11] = ATG_E_Box_CIS: Attagene CIS-FACTORIAL HepG2 Assay for human Enhancer Box (E-box) (AID 2282936); details: HepG2 E-box cis-reporter transcription, actives raise or lower the signal
Method in brief: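 First, HepG2 cells receive multiple cis-regulated reporter constructs by transient transfection. Next, chemicals are applied for 24 h. Finally, reporter mRNA is quantified via RT-PCR and capillary electrophoresis, with DMSO as baseline.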

[12] = ATG_M_61_CIS: Attagene CIS-FACTORIAL HepG2 Assay for M61 Transcription Factor (Internal Marker) (AID 2282937); details: HepG2 Attagene CIS-FACTORIAL M61 internal marker reporter; actives raise or lower the signal
Method in brief: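 Multiplexed reporter mRNA assay, HepG2 human hepatoma cells, 24 h treatment. Signal: FAM-labelled, HpaI-digested RT-PCR fragments by CE. Fit: bidirectional, baseline DMSO.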

[13] = ATG_EGR_CIS: Attagene CIS-FACTORIAL HepG2 Assay for human Early Growth Response 1 (EGR1) (AID 2282938); details: HepG2 Attagene CIS-FACTORIAL EGR reporter mRNA; actives raise or lower the signal
Method in brief: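 Multiplexed cis-reporter system in human hepatoma HepG2 cells, transiently transfected. Cells are dosed for 24 h; reporter transcripts are amplified, fluorescently tagged and sized by capillary electrophoresis, with DMSO as negative control.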

[14] = ATG_M_19_CIS: Attagene CIS-FACTORIAL HepG2 Assay for M19 Transcription Factor (Internal Marker) (AID 2282939); details: HepG2 Attagene CIS-FACTORIAL M19 internal marker reporter; actives raise or lower the signal
Method in brief: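 Readout: fluorescent reporter-transcript fragments by capillary electrophoresis after RT-PCR. Human HepG2 liver cells carried transfected MRTU constructs reporting endogenous transcription-factor activity; exposure 24 h. Gain or loss of signal fitted relative to DMSO.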

[15] = ATG_ERE_CIS: Attagene CIS-FACTORIAL HepG2 Assay for Estrogen Response Element (ERE) (AID 2282940); details: HepG2 ERE cis-reporter, Attagene RNA transcript; actives raise or lower the signal
Method in brief: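 Readout: reporter mRNA induction by RT-PCR, FAM-labelled primer extension, HpaI digestion and capillary electrophoresis, 24 h after dosing transfected HepG2 cells. Endogenous transcription factors act on cis-element-regulated reporters. Gain or loss fitted against DMSO.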

[16] = ATG_Ets_CIS: Attagene CIS-FACTORIAL HepG2 Assay for human Erythroblast Transformation Specific (ETS) (AID 2282941); details: HepG2 ETS cis-reporter transcription, actives raise or lower the signal
Method in brief: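 Human HepG2 hepatoma cells were transiently transfected with promoter-driven reporter constructs and treated for 24 hours. Reporter transcripts were quantified by RT-PCR with fluorescent primer extension; bidirectional curve fitting used DMSO as reference.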

[17] = target: Hepatocyte nuclear factor 3-beta (Homo sapiens) (UniProt Q9Y261); experiment: ATG_FoxA2_CIS: Attagene CIS-FACTORIAL HepG2 Assay for human Forkhead box A2 (FOXA2) (AID 2282942); details: HepG2 cis-reporter transcription factor activity, 24 h; actives raise or lower the signal
Method in brief: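 Multiplexed cis-element reporter assay in transiently transfected HepG2. Twenty-four hours post-dosing, RNA was reverse-transcribed, amplified, FAM-labelled, HpaI-digested and separated by CE. Activity gain or loss relative to DMSO.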

[18] = ATG_FoxO_CIS: Attagene CIS-FACTORIAL HepG2 Assay for human Forkhead box O (FoxO) (AID 2282943); details: HepG2 Attagene cis-reporter, FoxO element, mRNA; actives raise or lower the signal
Method in brief: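 HepG2 cells transiently transfected with cis-element-driven reporter units report endogenous FoxO activity. After 24 h chemical exposure, reporter mRNA quantified by RT-PCR, fluorescent labeling, HpaI digestion and capillary electrophoresis; bidirectional fit versus DMSO.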

[19] = ATG_GATA_CIS: Attagene CIS-FACTORIAL HepG2 Assay for human GATA Binding Protein (AID 2282944); details: HepG2 GATA cis-element reporter, Attagene multiplex mRNA; actives raise or lower the signal
Method in brief: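 Read-out: fluorescent reporter mRNA fragments resolved by capillary electrophoresis after RT-PCR. Human liver HepG2 cells carried transiently transfected cis-regulated reporter constructs; chemicals incubated 24 h; gain or loss of signal fitted relative to DMSO.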

[20] = ATG_GLI_CIS: Attagene CIS-FACTORIAL HepG2 Assay for human Zinc Finger Protein GLI1 (AID 2282945); details: HepG2, Attagene cis-factorial reporter mRNA, GLI element; actives raise or lower the signal
Method in brief: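 Transiently transfected HepG2 cells report endogenous transcription factor activity via cis-element-driven reporter units. After 24 h compound exposure, reporter mRNA was measured by RT-PCR with capillary electrophoresis; bidirectional fitting against DMSO baseline.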

Measured: AC50

Sequence of Retinoic acid receptor alpha (Homo sapiens) (P10276 whole entry, looked up): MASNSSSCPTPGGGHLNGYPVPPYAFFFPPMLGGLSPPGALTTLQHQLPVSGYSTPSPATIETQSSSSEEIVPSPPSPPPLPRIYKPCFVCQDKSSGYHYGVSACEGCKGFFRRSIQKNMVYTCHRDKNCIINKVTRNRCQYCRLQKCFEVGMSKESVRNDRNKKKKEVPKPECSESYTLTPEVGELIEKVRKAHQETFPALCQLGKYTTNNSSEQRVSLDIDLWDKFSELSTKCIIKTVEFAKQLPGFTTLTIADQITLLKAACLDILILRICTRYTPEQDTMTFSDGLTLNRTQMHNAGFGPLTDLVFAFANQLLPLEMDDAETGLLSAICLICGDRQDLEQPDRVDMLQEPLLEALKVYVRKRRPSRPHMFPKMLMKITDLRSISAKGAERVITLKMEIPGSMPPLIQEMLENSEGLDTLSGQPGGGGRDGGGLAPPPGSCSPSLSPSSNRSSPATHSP
Sequence of Transcription factor E2F1 (Homo sapiens) (Q01094 whole entry, looked up): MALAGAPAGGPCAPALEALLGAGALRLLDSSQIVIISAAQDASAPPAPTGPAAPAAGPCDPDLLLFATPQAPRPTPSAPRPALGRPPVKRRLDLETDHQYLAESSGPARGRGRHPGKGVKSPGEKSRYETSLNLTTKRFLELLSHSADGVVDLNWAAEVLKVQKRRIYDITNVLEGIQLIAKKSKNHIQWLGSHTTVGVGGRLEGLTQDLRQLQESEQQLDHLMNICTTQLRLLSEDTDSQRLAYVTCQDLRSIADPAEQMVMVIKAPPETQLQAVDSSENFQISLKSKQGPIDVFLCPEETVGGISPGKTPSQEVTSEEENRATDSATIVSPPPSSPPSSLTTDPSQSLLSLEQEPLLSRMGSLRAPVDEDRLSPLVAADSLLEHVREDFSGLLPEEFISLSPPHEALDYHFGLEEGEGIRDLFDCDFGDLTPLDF
Sequence of Hepatocyte nuclear factor 3-beta (Homo sapiens) (Q9Y261 whole entry, looked up): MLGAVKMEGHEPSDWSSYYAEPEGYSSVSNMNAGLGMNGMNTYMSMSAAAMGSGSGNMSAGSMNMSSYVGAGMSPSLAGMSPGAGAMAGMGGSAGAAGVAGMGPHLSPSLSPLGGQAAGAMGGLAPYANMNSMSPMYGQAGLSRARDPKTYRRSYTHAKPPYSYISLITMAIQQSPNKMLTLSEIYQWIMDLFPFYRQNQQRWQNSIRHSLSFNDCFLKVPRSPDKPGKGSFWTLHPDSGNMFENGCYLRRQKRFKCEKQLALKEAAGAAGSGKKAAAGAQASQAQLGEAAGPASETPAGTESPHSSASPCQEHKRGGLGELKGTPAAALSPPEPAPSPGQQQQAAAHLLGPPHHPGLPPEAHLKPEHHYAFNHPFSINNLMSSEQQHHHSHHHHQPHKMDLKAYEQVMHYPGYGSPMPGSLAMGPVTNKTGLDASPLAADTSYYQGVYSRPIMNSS
Sequence of CCAAT/enhancer-binding protein beta (Homo sapiens) (P17676 whole entry, looked up): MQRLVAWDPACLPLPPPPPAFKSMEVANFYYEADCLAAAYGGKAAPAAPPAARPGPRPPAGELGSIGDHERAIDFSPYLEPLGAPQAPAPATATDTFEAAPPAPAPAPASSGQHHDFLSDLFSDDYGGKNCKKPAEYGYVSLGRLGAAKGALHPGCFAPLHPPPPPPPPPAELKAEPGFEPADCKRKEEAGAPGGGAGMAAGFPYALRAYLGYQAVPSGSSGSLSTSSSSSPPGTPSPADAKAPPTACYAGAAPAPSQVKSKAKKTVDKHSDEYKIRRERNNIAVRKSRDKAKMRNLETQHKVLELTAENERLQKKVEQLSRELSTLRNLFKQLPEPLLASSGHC
Sequence of Aryl hydrocarbon receptor (Homo sapiens) (P35869 whole entry, looked up): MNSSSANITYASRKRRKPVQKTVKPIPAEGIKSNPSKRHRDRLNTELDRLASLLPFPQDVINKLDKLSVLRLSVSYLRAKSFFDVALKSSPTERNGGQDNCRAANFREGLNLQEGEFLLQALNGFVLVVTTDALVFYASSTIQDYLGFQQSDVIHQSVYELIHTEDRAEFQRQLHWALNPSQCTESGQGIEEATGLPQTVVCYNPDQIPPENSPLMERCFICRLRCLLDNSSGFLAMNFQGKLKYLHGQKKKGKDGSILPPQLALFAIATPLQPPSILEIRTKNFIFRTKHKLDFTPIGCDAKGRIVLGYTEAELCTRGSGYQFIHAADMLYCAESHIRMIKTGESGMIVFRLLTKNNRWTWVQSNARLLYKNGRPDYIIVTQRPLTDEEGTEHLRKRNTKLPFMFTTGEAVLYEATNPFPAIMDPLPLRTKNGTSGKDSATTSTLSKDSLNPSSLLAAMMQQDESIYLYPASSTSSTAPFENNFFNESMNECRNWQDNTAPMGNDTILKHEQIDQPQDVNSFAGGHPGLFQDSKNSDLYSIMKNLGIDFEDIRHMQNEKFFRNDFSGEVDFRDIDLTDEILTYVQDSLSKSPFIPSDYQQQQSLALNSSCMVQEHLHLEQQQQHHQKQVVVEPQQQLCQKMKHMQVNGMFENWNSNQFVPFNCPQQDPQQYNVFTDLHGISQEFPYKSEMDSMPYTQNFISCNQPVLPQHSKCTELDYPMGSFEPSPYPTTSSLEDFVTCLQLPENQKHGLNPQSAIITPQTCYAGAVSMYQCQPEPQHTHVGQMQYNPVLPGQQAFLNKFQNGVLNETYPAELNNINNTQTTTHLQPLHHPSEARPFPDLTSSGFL

C=C(C)C(=O)[O][Sn]([CH2]CCC)([CH2]CCC)[CH2]CCC
active: [3] 0.288 µM | [6] 451 nM | [7] 0.412 µM | [9] 0.00707 µM | [11] 562 nM | [18] 0.665 µM
not listed: [20]
inactive: all other assays above

ClC1(Cl)C2(Cl)C3(Cl)C4(Cl)C(Cl)(Cl)C5(Cl)C3(Cl)C1(Cl)C5(Cl)C24Cl (configuration not stated)
not listed: [20]
inactive: all other assays above

O=C/C=C/c1ccccc1
active: [15] 35 µM
not listed: [14]
inactive: all other assays above

COP(=S)(OC)Oc1ccc(Sc2ccc(OP(=S)(OC)OC)cc2)cc1
active: [3] 15.5 µM | [4] 100 µM | [8] 6.58 µM | [13] 29.8 µM
not listed: [14] | [20]
inactive: all other assays above

C[C@]12CCC(=O)C[C@@H]1CC[C@@H]1[C@@H]2CC[C@]2(C)[C@@H](O)CC[C@@H]12
active: [3] 52.1 µM | [4] 116 µM | [5] 23.1 µM | [8] 65.4 µM and 87 µM | [11] 24 µM and 23.2 µM and 13.8 µM
inactive: [1] | [2] | [3] | [4] | [5] | [6] | [7] | [8] | [9] | [10] | [11] | [12] | [13] | [14] | [16] | [17] | [18] | [19]

C[C@@H]1C[C@@H]([C@H](O)CC2CC(=O)NC(=O)C2)C(=O)[C@@H](C)C1
inactive: [1] | [3] | [6] | [8] | [10] | [12] | [13] | [14] | [17] | [19] | [20]
active: [1] 11.1 µM | [2] 1.31 µM [middle of 4 runs] | [3] 0.286 µM | [6] 24.1 µM and 11.9 µM | [8] 16.6 µM and 5.79 µM and 22.8 µM | [10] 573 nM and 632 nM | [16] 6.31 µM [middle of 4 runs] | [17] 10.1 µM
